Each structure is given as a SMILES string. The campaign covered roughly 310,000 compounds. About 14,000 (4.5%) showed an effect of 50% or more. The effect is printed as a negative number. This is one part of a sample in which strong results are shown more often than they occur.
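Also: peak tail current of the secondary pulse compared with the same well before compound.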

The target of this assay is human ether-à-go-go-related gene (hERG) potassium channel (human, UniProt Q12809). The assay can be described thus: primary screen, population patch clamp on CHO cells stably expressing hERG; higher = less effect of the substance.
Chain of human ether-à-go-go-related gene (hERG) potassium channel (Q12809 whole entry, looked up): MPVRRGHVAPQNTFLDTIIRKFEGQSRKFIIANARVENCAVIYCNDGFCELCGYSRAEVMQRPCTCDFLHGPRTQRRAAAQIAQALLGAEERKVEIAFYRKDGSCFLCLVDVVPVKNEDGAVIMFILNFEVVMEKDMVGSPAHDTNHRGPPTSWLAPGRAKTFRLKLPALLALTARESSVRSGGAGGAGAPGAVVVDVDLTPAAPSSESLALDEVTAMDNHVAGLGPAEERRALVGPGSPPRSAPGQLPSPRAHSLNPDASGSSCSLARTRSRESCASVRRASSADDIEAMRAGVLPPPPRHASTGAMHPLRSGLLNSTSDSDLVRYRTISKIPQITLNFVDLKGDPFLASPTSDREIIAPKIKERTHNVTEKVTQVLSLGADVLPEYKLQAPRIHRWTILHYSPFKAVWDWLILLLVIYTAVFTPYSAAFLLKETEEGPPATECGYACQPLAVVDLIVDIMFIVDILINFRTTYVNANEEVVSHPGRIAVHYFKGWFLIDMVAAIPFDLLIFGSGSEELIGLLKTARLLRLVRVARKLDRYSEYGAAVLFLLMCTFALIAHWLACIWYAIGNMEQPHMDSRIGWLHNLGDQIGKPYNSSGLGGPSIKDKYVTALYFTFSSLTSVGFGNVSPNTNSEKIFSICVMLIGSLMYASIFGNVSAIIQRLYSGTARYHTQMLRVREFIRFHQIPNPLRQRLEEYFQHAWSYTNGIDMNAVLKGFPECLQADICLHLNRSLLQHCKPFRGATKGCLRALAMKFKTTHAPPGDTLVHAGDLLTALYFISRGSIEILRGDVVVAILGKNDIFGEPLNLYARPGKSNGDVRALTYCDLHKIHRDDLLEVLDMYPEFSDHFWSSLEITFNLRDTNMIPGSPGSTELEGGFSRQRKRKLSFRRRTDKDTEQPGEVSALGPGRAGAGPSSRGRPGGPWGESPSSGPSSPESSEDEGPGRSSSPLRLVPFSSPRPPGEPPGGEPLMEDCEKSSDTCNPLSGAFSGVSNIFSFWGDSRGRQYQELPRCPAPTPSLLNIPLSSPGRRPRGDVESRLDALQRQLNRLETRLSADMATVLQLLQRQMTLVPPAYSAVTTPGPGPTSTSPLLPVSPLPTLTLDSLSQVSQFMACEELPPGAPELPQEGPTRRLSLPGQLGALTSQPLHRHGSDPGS
With `CCCOc1ccc(OCCCCNC(C)CC)cc1.O=C(O)C(=O)O` (stereo not drawn), the “hERG current change (%, negative = inhibition) at 10uM” value is listed as -18.9%.
As to `COc1ccc(-c2nc(CN3CCCCC3c3nccn3C)c(C)o2)c(C)c1C` (stereo not drawn), the “hERG current change (%, negative = inhibition) at 10uM” value is listed as -64.9%.
As to `CCc1ccccc1S(=O)(=O)Cc1ccc(C(=O)NCC2CCCO2)o1` (stereo not drawn), the “hERG current change (%, negative = inhibition) at 10uM” value is listed as -23%.
`Nc1nc(CN2CCc3ccccc3C2)nc(Nc2ccccc2)n1`: the “hERG current change (%, negative = inhibition) at 10uM” value was -51%.
In the case of `C/C(=N\NC(=O)C1CC1)c1ccc(OC(F)F)cc1`, the “hERG current change (%, negative = inhibition) at 10uM” value was 9.94%.
Consider `CN(C)CCNc1nc(-c2ccccc2)nnc1C(F)(F)F`, for which the “hERG current change (%, negative = inhibition) at 10uM” value was -3.83%.
For `Cc1ccc(S(=O)(=O)N/N=C/c2ccc(C(=O)O)cc2)cc1`, the “hERG current change (%, negative = inhibition) at 10uM” value is given as 15.2%.
Under `CCOC(=O)N1CCC(Nc2c(NCCN3CCN(c4cccc(Cl)c4)CC3)c(=O)c2=O)CC1` stands -0.879%; under `C/C(=N\Nc1nc2ccccc2[nH]1)c1cccs1`, -19.2%.
Under `Cc1cccc(OCC(=O)NCc2cc(C)nc3ccccc23)c1` stands -9.05%; under `CCCCC1=CC2=CC(=O)C(C)(OC(=O)CC)C(=O)C2=CN1c1ccc(OC)cc1` (stereo not drawn), -13%.
For `CCOc1ccccc1CN1CCN(C/C=C/c2ccc(OC)cc2)CC1CCO` (stereo not drawn), the “hERG current change (%, negative = inhibition) at 10uM” value is listed as -65%.
Next, `Cc1ccc(-n2ncc3c2CC(C)(C)CC3NC(=O)CCn2cncn2)cc1` (stereo not drawn): -76.8%; `O=C(CCCN1C(=O)/C(=C/c2cccs2)SC1=S)NNC(=O)c1ccccc1O`: 4.76%; `CC(=O)Nc1sc2c(c1CN1CCCC1)CCCC2`: 7.34%.
As to `CSCC[C@H](NC(=O)OC(C)(C)C)C(=O)N/N=C/c1cc2ccc(C)cc2nc1Cl`, the “hERG current change (%, negative = inhibition) at 10uM” value was -7.13%.
As to `CN(C)Cc1ccccc1Sc1ccc(Br)cc1`, the “hERG current change (%, negative = inhibition) at 10uM” value is -15.6%.
Consider `COc1ccc(C(=O)CCC(=O)N2CCN(c3ccccc3)CC2)cc1`, for which the “hERG current change (%, negative = inhibition) at 10uM” value amounted to -9.62%.
In the case of `CCCc1cc(NCC2CCCO2)n2c(nc3ccccc32)c1C#N` (stereo not drawn), the “hERG current change (%, negative = inhibition) at 10uM” value is on record as -66.5%.
Next, `Cc1sc2nc(CN3CCOCC3)nc(N3CCOCC3)c2c1C.O=C(O)C(=O)O`: -10.8%.
Take `CCOc1cc(C(=O)N2CCc3cc(OC)c(OC)cc3C2)ccc1OC(F)F`: the “hERG current change (%, negative = inhibition) at 10uM” value was determined as -35.7%.
Consider `O=C(Cn1c(=O)oc2ccccc21)Nc1ccccc1C(F)(F)F`, for which the “hERG current change (%, negative = inhibition) at 10uM” value was found to be 21.6%.
With `CCOCCCN(C)C1CCN(C(=O)c2oc3ccccc3c2NC(=O)Cc2ccc([N+](=O)[O-])cc2)CC1`, the “hERG current change (%, negative = inhibition) at 10uM” value was -81.5%.
Next, `Cc1ccc(CNc2ccc3c(c2)OCO3)cc1`: -4.29%; `Cc1noc(C)c1S(=O)(=O)N1CCCC(C(=O)Nc2ccc(Cl)cn2)C1` (stereo not drawn): -26%.
In the case of `CCN1CCN(c2cc(C)c3cc(NC(=S)N(C)Cc4ccccc4)ccc3n2)CC1`, the “hERG current change (%, negative = inhibition) at 10uM” value is -77.7%.
For `Cc1ccc(OCCN2CCNCC2)c([N+](=O)[O-])c1.O=C(O)C(=O)O`, the “hERG current change (%, negative = inhibition) at 10uM” value is listed as -5.84%.
As for `COc1ccccc1-c1nc(S(=O)(=O)c2ccccc2)c(N2CCCCC2)o1`, the “hERG current change (%, negative = inhibition) at 10uM” value is 14.4%.
Under `CCOC(=O)Nc1sc2c(c1C(N)=O)CCC(C)C2` (stereo not drawn) stands 16.4%.
As to `CNC(=O)COC(=O)c1cc(-c2ccccc2)nn1-c1ccccc1`, the “hERG current change (%, negative = inhibition) at 10uM” value was -5.35%.
On to `CCOC(=O)/C=C/C(=O)OCc1csc(CC(=O)Nc2ccccc2C)n1`, for which the “hERG current change (%, negative = inhibition) at 10uM” value is reported as -1.99%.
Regarding `O=C(NNC(=O)c1ccccc1-n1cccc1)c1ccccc1`, the “hERG current change (%, negative = inhibition) at 10uM” value amounted to -18.3%.
Regarding `COc1ccc(-c2c(C)n([O-])c(C)c(-c3ccccc3)[n+]2=O)cc1OC`, the “hERG current change (%, negative = inhibition) at 10uM” value is given as 7.35%.
On to `Cc1cc(C)c2c(CN3CCN(CCO)CC3)cc(=O)oc2c1`, for which the “hERG current change (%, negative = inhibition) at 10uM” value was -50.4%.
Take `Cc1ccc(CN2CCCC(C(=O)c3ccc4c(c3)OCO4)C2)cc1C` (stereo not drawn): the “hERG current change (%, negative = inhibition) at 10uM” value is -64.6%.
Next, `CCCC12CN3CC(C)(CN(C1)C3c1ccc([N+](=O)[O-])o1)C2=O` (stereo not drawn): -19.6%; `NC(=S)N/N=C1\CC(n2nnn(-c3cccc(Cl)c3)c2=S)C2COC1O2` (stereo not drawn): -26.8%.
On to `C=CCn1cc(C(=O)NCc2cccnc2)c(=O)c2cc(S(=O)(=O)N(CC)CC)ccc21`, for which the “hERG current change (%, negative = inhibition) at 10uM” value is -74.4%.
In the case of `CCOC(=O)c1cc(C)sc1NC(=O)CN1CCN(C(=O)c2ccco2)CC1`, the “hERG current change (%, negative = inhibition) at 10uM” value is given as -72.8%.
`CC(C)N1CCN(Cc2ccc(Oc3ncccn3)cc2)CC1CCO` (stereo not drawn): the “hERG current change (%, negative = inhibition) at 10uM” value was 10.9%.
As for `O=C(NCCCn1ccnc1)C(Cl)(Cl)Cl`, the “hERG current change (%, negative = inhibition) at 10uM” value is given as -0.517%.
As to `COc1ccccc1N1CCN(C2CCCN(C(=O)CCn3cncn3)C2)CC1` (stereo not drawn), the “hERG current change (%, negative = inhibition) at 10uM” value is reported as 13%.
In the case of `Cc1ccc(NC(=O)C(C)Sc2nc(-c3ccccc3)cc(=O)[nH]2)cc1` (stereo not drawn), the “hERG current change (%, negative = inhibition) at 10uM” value is reported as 20.8%.
Take `Cc1cccc(C(=O)N2CCC(=O)N(C(COCc3ccc(Cl)cc3)Cc3ccccc3)CC2)c1` (stereo not drawn): the “hERG current change (%, negative = inhibition) at 10uM” value is -25.7%.
Under `COc1ccc(S(=O)(=O)N2CCOCC2)cc1NC(=O)CSc1nnc2ccccn12` stands 5.54%; under `CCC1CCCCN1CCCCOc1cccc(Cl)c1.O=C(O)C(=O)O` (stereo not drawn), -72%; under `Cl.O=S(=O)(NCCN1CCOCC1)c1cccc(C(F)(F)F)c1`, 5.32%.
Consider `CCCCNC(=O)CSc1nc2cc3c(cc2c(=O)n1Cc1ccco1)OCO3`, for which the “hERG current change (%, negative = inhibition) at 10uM” value is on record as -10.8%.
Under `COc1ccc(-n2nc(C(=O)NCc3ccco3)c3c4ccccc4n(C)c3c2=O)cc1` stands 18.1%; under `Cc1noc(/C=C/Nc2ccc(F)cc2F)c1[N+](=O)[O-]`, 12.1%.
Under `Cc1cc(C)c2nc(N(CCCN(C)C)C(=O)c3ccc4c(c3)OCCO4)sc2c1.Cl` stands -51.2%; under `O=[N+]([O-])c1ccc(N2CCOCC2)cn1`, 15.4%.
In the case of `COc1cccc(NC(=O)CN(C)C(=O)c2cc(S(=O)(=O)N3CCCCC3)ccc2Cl)c1`, the “hERG current change (%, negative = inhibition) at 10uM” value was found to be -34.7%.
Take `CSc1ccc(S(=O)(=O)NCC(=O)OCC(=O)NCc2cccs2)cc1[N+](=O)[O-]`: the “hERG current change (%, negative = inhibition) at 10uM” value is reported as -44.5%.
For `Cc1c(C)n(C)c2ccc(C(=O)NCCCN3CCOCC3)cc12`, the “hERG current change (%, negative = inhibition) at 10uM” value is reported as 10.8%.
Next, `Cc1ccc(CNC(=O)C2CC3Cn4c(nc5cc(C)c(C)cc54)C3N2C)o1` (stereo not drawn): -36.9%; `COCCN(Cc1ccccc1)C(=S)Nc1ccc(OC(F)F)cc1`: -69.8%; `CCNc1nc2nc3ccc(C)cn3c(=O)c2cc1C(=O)NCC1CCCO1` (stereo not drawn): -70.6%.
As for `COc1ccccc1CC(=O)N1CCN(c2ccc([N+](=O)[O-])cc2)CC1`, the “hERG current change (%, negative = inhibition) at 10uM” value was -52%.
As to `CCOc1ccc2c(c1)C(N(CCN1CCOCC1)C(=O)Nc1ccccc1)CC(C)(C)O2` (stereo not drawn), the “hERG current change (%, negative = inhibition) at 10uM” value was -19.1%.
`O=C(c1cc(-c2ccco2)nc2ccccc12)N1CCN(c2ccc(F)cc2)CC1`: the “hERG current change (%, negative = inhibition) at 10uM” value was -28.8%.
Regarding `Cc1c(C(=O)Nc2ccc3c4c(cccc24)CC3)cccc1[N+](=O)[O-]`, the “hERG current change (%, negative = inhibition) at 10uM” value was 9.1%.
Regarding `COc1ccc(C(=O)Nc2ccc(N3CCN(C)CC3)cc2)cc1[N+](=O)[O-]`, the “hERG current change (%, negative = inhibition) at 10uM” value is reported as -38.5%.
On to `O=C(NC1CCCCCC1)c1cccnc1Sc1ccccc1`, for which the “hERG current change (%, negative = inhibition) at 10uM” value is given as -15.4%.
`Cl.Nc1ncnc2nc[nH]c12`: the “hERG current change (%, negative = inhibition) at 10uM” value was 4.95%.
With `COc1cc(OC)cc(-c2oc(=O)c3cc(OC)c(OC)cc3c2/C=C/c2ccc(F)cc2)c1`, the “hERG current change (%, negative = inhibition) at 10uM” value is on record as 4.91%.
As for `CCC(C)NC(=O)CSc1ccc(S(=O)(=O)N2CCN(Cc3ccccc3)CC2)cn1` (stereo not drawn), the “hERG current change (%, negative = inhibition) at 10uM” value is listed as -16.6%.
In the case of `O=C(c1cccc([N+](=O)[O-])c1)N1CCCN(C(=O)c2cccc([N+](=O)[O-])c2)CC1`, the “hERG current change (%, negative = inhibition) at 10uM” value is given as -42%.
Under `CCc1cccc(C)c1NC(=O)COC(=O)c1ccc2c(c1)S(=O)(=O)c1ccccc1C2=O` stands -0.0165%.
Turning to `CC1CCC(NC(=O)C(Cc2ccccc2)n2cccc2)CC1` (stereo not drawn), the “hERG current change (%, negative = inhibition) at 10uM” value is -14.9%.
As to `COc1cccc(C(=O)NCCSCc2c(F)cccc2Cl)c1`, the “hERG current change (%, negative = inhibition) at 10uM” value turned out to be -29%.
As for `CCN(CC)CCN1C(=O)C(=O)/C(=C(/O)c2ccc(OC(C)C)cc2)C1c1cccs1` (stereo not drawn), the “hERG current change (%, negative = inhibition) at 10uM” value is recorded as 0.529%.
In the case of `CCOCCn1c(CN2CCN(C(=O)c3ccco3)CC2)nc2c1c(=O)n(C)c(=O)n2C`, the “hERG current change (%, negative = inhibition) at 10uM” value is reported as -3.37%.
Turning to `Cc1cccc(NC(=O)CSCC(=O)Nc2ccc(S(=O)(=O)N3CCOCC3)cc2)c1`, the “hERG current change (%, negative = inhibition) at 10uM” value is -5.21%.
For the compound `CCN(CC)CCCN(C(=O)Cn1nnc(-c2ccc(OC)c(OC)c2)n1)C(C(=O)NC(C)(C)C)c1ccc(F)cc1` (stereo not drawn), the “hERG current change (%, negative = inhibition) at 10uM” value was -74.5%.
`CCOc1ccccc1N1CCN(Cc2ccco2)CC1`: the “hERG current change (%, negative = inhibition) at 10uM” value came to -14.9%.
With `CCC(=O)c1ccc(OCC(=O)Nc2cc(S(=O)(=O)N3CCCCC3)ccc2N2CCN(CC)CC2)cc1`, the “hERG current change (%, negative = inhibition) at 10uM” value is -84.3%.
`CCOc1ccc(C(=O)Nc2ccc(N3CCCC3)cc2)cc1`: the “hERG current change (%, negative = inhibition) at 10uM” value is 3.89%.
Consider `CSc1cccc(NC(=S)NCCCO)c1`, for which the “hERG current change (%, negative = inhibition) at 10uM” value was -4.03%.
`CCOC(=O)C1(CCc2ccccc2)CCN(C(=O)CCc2cnccn2)CC1`: the “hERG current change (%, negative = inhibition) at 10uM” value was -66.5%.
For the compound `COc1cccc(-c2sc3ccc(OC)cc3c2C#CCC(C)O)c1` (stereo not drawn), the “hERG current change (%, negative = inhibition) at 10uM” value is on record as 25.8%.
On to `Cc1ccc(NC(=O)CCSc2nnc(-c3ccco3)o2)cc1`, for which the “hERG current change (%, negative = inhibition) at 10uM” value was 9.02%.
Take `COc1ccc(-c2cc(C(=O)N/N=C(\C)c3cccnc3)c3ccccc3n2)c(OC)c1`: the “hERG current change (%, negative = inhibition) at 10uM” value is listed as 1.6%.
For `Cn1c(=O)c2c(n(C)c1=O)=NC1(CCCCC1)ON=2`, the “hERG current change (%, negative = inhibition) at 10uM” value is -15.4%.

(Values after paper PMC4336329 (PLoS ONE, 2015).)
